Assay outcomes from PubChem BioAssay.
CYP2C19 act = human CYP2C19 activators, primary screen, biochemical, luminescence | 96,000 tested, under 10 active | AID 1025, 2008 | recombinant CYP2C19, luciferin-H EGE luminescence; hits give high values; 0 = fully inhibited enzyme, 1 = untreated enzyme | activation factor at 5 µM | Cytochrome P450 2C19 (Homo sapiens), P33261;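 active means activation factor of at least 2 at 5 µM in the primary screen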;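 further: 0 = wells with 2.5 mM tranylcypromine and 1 = vehicle-only wells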
PostGolgi yeast = phenotypic screen on post-Golgi transport, primary screen. post-Golgi transport phenotypic cell assay. 98,000 compounds, 0.9% hits. inhibition, % at 10 µM. AID 739, 2007;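 further: yeast cells grown in 1536-well plates; yeast grown about 18 h at 30C before absorbance read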
CYP2C9 inh = blockers of cytochrome P450 2C9 activity – biochemical, luminescence, ADME assay, primary screen. CYP2C9 Supersomes, luciferin-H conversion. inhibition, % at 5 µM. 96,000 compounds, 20% hits. AID 777, 2007;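 active means blocking of liver enzyme CYP2C9 beyond about 50% at 5 µM, limit read from the data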
Target sequence (P11712 whole entry, looked up): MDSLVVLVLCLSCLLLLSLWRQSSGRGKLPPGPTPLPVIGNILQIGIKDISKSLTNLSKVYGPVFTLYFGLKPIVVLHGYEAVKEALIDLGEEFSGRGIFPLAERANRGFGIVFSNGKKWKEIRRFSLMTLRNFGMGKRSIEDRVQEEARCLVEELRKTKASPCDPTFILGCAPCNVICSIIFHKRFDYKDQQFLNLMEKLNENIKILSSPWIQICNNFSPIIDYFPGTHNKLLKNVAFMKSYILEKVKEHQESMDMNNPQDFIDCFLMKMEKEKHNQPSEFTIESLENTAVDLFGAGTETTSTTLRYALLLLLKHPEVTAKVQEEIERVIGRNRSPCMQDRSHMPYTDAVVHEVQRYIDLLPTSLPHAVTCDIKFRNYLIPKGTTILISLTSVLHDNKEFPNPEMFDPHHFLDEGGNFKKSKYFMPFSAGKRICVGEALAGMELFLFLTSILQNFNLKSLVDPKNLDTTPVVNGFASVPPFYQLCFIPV
CYP2C19 inhib = blockers of cytochrome P450 2C19 activity – biochemical, luminescence, ADME assay, primary screen; CYP2C19 Supersomes, luciferin-H EGE luminescence, 30 min; inhibition, % at 5 µM; 96,000 compounds, 21% hits; AID 778, 2007;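 active means CYP2C19 inhibition above a set limit at 5 µM in the primary screen, cut at about 50% in these data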;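 further: plate controls were negative control wells for no effect and 2.5 mM tranylcypromine positive control for full effect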
CYP2C9 activ = human CYP2C9 activators, primary screen, biochemical, luminescence | Cytochrome P450 2C9 (Homo sapiens), P11712 | activation factor at 5 µM | AID 1024, 2008 | 96,000 compounds, 1.4% hits | recombinant CYP2C9, luciferin-H conversion; hits give high values; factor 1 = untreated enzyme, 0 = blocked;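 active means activation factor of 2 or more for CYP2C9 at a 5 µM dose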;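 further: 0 = sulfaphenazole-blocked wells and 1 = vehicle-only wells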
PostGolgi ctrl = growth inhibition of yeast control strain, primary screen, counter-screen for post-Golgi transport modulator project | AID 738, 2007 | efflux-deficient yeast background strain, growth absorbance A615, 16 h | 98,000 compounds, 5% hits | inhibition, % at 10 µM
Starred values were filed as active, the others as inactive; nt = no result shown. Most compounds without a hit are left out; they make up all but 32% or so of the library. Unless noted, no stated cut-off is given here; in the data, active means inhibition above about 30%; inactive means the rest.

SMILES	CYP2C19 act	PostGolgi yeast	CYP2C9 inh	CYP2C19 inhib	CYP2C9 activ	PostGolgi ctrl
COc1ccccc1NC(=O)CSc1nnc(C)n1CCc1ccccc1	0.6	-4	53*	41	0.5	2
CCOc1cc(S(=O)(=O)N2CC=C(c3ccc(F)cc3)CC2)c(OCC)cc1-n1cnnn1	0.9	0	93*	11	0.1	101*
OCCN(Cc1ccccc1)CC1CC2C=CC1C2 (centres undefined)	0.7	4	2	34	1	8
CCOc1ccc(-n2cnnn2)cc1S(=O)(=O)NC1CC1	1	-1	4	3	1	6
OCCN(Cc1ccccc1)Cc1cccc(C(F)(F)F)c1	0.3	1	20	73*	0.8	11
Nc1ccccc1C(=O)NNc1ncc(C(F)(F)F)cc1Cl	0.8	0	-17	21	1.2	1
Cc1ccc(/C=N/n2c(C)n[nH]c2=S)o1	0.9	6	-15	8	1.1	-1
Cc1ccc(S(=O)(=O)N2CCOCC2)cc1C(=O)NCc1ccc2c(c1)OCO2	0.8	13	48	25	0.5	4
CCOC(=O)c1c(C)[nH]c(C)c1C(=O)CSc1nnc(-c2ccncc2)n1C	0	10	63*	98*	0.4	2
CCCCCCSc1nc(O)c(C2OC(=O)c3c2ccc(OC)c3OC)c(=O)n1-c1ccccc1 (centres undefined)	0.9	-6	39	10	0.6	12
O=C(c1cc(-c2ccc3c(c2)OCO3)on1)N1CCN(c2ccccc2)CC1	0.9	-1	50*	10	0.5	19
CCC(=O)Nc1nnc(-c2ccncc2)s1	0.2	0	38	75*	0.6	3
COC(=O)C(C)N(c1ccc(C)cc1)S(=O)(=O)c1c(C)[nH]c(=O)[nH]c1=O (centres undefined)	1.1	-4	15	-11	0.8	3
CCn1c2ccccc2c2cc(NC(=O)CSc3nnc(-c4ccc(OC)c(OC)c4)n3N)ccc21	0.6	-2	6	40	0.9	13
CN1CCN(C(=O)CN(c2cc(C(F)(F)F)ccc2Cl)S(C)(=O)=O)CC1	0.7	-4	0	28	1	6
C=CCSc1nc2c(c(=O)[nH]c(=O)n2C)n1Cc1ccc(C)cc1	nt	-6	nt	nt	nt	27
CC(CC1C(C#N)=C(N)OC2=C1C(=O)CCC2)c1ccccc1 (centres undefined)	0.1	2	88*	93*	0.1	-5
CCOC(=O)Cc1csc(NC(=O)c2sc3nc4c(C)cc(C)cc4cc3c2N)n1	0.7	-5	59*	28	0.4	11
COc1ccc(OC)c(NC(=O)Cc2coc3ccc4ccccc4c23)c1	0	-1	26	96*	0.7	35*
c1ccc(-c2ccc(-c3csnn3)cc2)cc1	0.8	6	10	16	0.9	22
CCn1c(SCC(=O)Nc2cc(C)on2)nnc1-c1ccncc1	0.3	1	18	73*	0.8	3
Cc1cc(/C=N\NC(=O)CC(=O)NC2CCCCC2)c(C)n1-c1ccc(Cl)c(Cl)c1	1.1	-7	-8	-13	1.1	10
O=C(CCSCCC(=O)NCc1cccs1)NCc1cccs1	0.6	6	62*	35	0.4	0
Cc1onc(-c2ccccc2)c1C(=O)Oc1cccnc1	0.5	-3	18	51*	0.8	7
O=C1c2ccccc2C(=O)N1SC1CCCCC1	0.8	0	82*	25	0.2	10
SMILES	CYP2C19 act	PostGolgi yeast	CYP2C9 inh	CYP2C19 inhib	CYP2C9 activ	PostGolgi ctrl
O=C(Nc1ccc2nc(-c3ccc4nc[nH]c4c3)[nH]c2c1)c1cccs1	0.7	-7	61*	32	0.4	-4
O=C(NCc1ccccn1)Nc1ccc(Cl)c(Cl)c1	nt	-9	nt	nt	nt	46*
COc1ccc(C(c2sc3nc(C)nn3c2O)N2CCCCC2)cc1 (centres undefined)	nt	5	nt	nt	nt	5
COC(=O)c1ccccc1NC(=O)c1cnc2sccn2c1=O	1	nt	9	2	0.9	nt
CC(C)CNCC(=O)N1c2ccccc2Sc2ccccc21	1	-5	5	-1	0.9	4
CCOC(=O)N1CCN(C(=O)COc2ccc(S(=O)(=O)NCc3ccccc3)cc2)CC1	1	5	20	-4	0.8	9
Nc1nnc(SCc2cc3c(cc2Cl)OCO3)s1	0.3	1	49	70*	0.5	7
COc1ccc(C)cc1S(=O)(=O)N(C)CC(=O)NCc1ccco1	0.7	-4	51*	27	0.5	0
O=C(Nc1c(F)cccc1F)c1cnc(N2CCN(c3ccccn3)CC2)c2ccccc12	0.6	0	65*	36	0.4	6
CCCCCN=C(C)c1c(O)c2ccccc2oc1=O	0.1	-8	78*	88*	0.2	11
Cc1ccc(C)c(S(=O)(=O)NCc2ccc(C(=O)NCc3ccccn3)cc2)c1	0.1	1	89*	89*	0.1	-1
CCCC(=O)c1cc(-c2nc3ccccc3n2C)n(C)c1	0.8	3	27	19	0.7	10
COc1ccc(C2CC(c3ccccc3)=NN2C(=O)c2cccs2)cc1 (centres undefined)	1.1	-16	3	-8	1	67*
Cc1cc(C)cc(N(C(C)C(=O)NCCC2=CCCCC2)S(C)(=O)=O)c1 (centres undefined)	0.1	-8	14	92*	0.9	14
O=C(CSc1nnc(CNc2ccccc2)o1)N1CCN(C(=O)c2ccco2)CC1	nt	6	nt	nt	nt	1
Cc1ccccc1Nc1nnc(SCc2cc(=O)n3ccsc3n2)s1	0.9	7	20	12	0.8	25
Cc1ccc(C(=O)CCNc2ccc(Br)cc2)o1	0.1	-9	27	91*	0.7	19
CCOC(=O)C1CCCN(CC(=O)Nc2c(C(=O)OC)[nH]c3ccccc23)C1 (centres undefined)	0.7	-9	12	27	0.9	20
OC1CCCN(Cc2ccc3c(c2)Cc2ccccc2-3)C1 (centres undefined)	1	-2	-5	-4	1.1	5
C=CCNC(=O)NC(=S)c1ccccc1	0.7	1	-2	35	1	5
CCC(Sc1nc(-c2ccccc2)c(C#N)c(=O)[nH]1)C(=O)Nc1nnc(C)s1 (centres undefined)	0.9	19	67*	11	0.3	0
CCOc1ccc(S(=O)(=O)NCc2ccncc2)cc1	0	6	79*	100*	0.2	4
CC(NC(=O)c1cccnc1)c1ccc2c(c1)OCO2 (centres undefined)	0.6	4	13	41	0.9	-1
CCOCCCNS(=O)(=O)c1ccc2c(c1)OCCO2	0.7	6	-49	29	1.5	3
